Data from the supplement of paper PMC5499739.
Whole data set: some 16,000 sequences, median “Z-score” near -0.37, cut for the highest 2% near 3.1. Many of the other results were omitted from the sample, so the highest values are more common in it than they were.

test system: RBM10 RRM1-ZnF-RRM2 (GST-tagged construct); assay: RNAcompete 7-mer binding Z-score; higher = stronger binding preference
Protocol: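 RNAcompete: 20 pmol GST-tagged RBM10 RNA-binding constructs were incubated with a designed RNA pool of about 241,000 sequences up to 41 nt (1.5 nmol) on glutathione beads for 30 min at 4 °C and washed. Bound RNAs were identified by microarray hybridisation. Each RNA 7-mer is scored by a one-sided Z-score of its enrichment, computed over probes that contain the 7-mer within longer pool sequences.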

Sequence | RNAcompete 7-mer binding Z-score
ACUUCUU | -0.952
UGAAAGG | 2.76
ACAUCCU | -0.839
GCAGGAA | 2.07
GUUACUC | -0.581
GAGGGGA | 3.29
AGAGUGG | 2.77
GUUAGUG | 0.953
GUGGAAC | 1.73
GAGGGUA | 4.4
GGGUAGU | 3.17
AACAGGC | 1.62
AGCAAGU | -0.0343
GGCUUCA | -0.428
CGAAUGG | 1.4
CCACUCG | -0.73
AUGGGGU | 3.91
GUCGCGU | -0.0124
GUCAGAG | 0.406
GGGCGAA | 2.68
AUGGGAC | 2.47
UGCCACC | -0.759
ACGUAAU | -0.417
AAGGUAA | 3.65

Sequence | RNAcompete 7-mer binding Z-score
UGUUGUU | -0.286
UCUUCGG | -0.657
UGUGGGG | 3.75
AGUGGUA | 1.92
UGGGAUU | 1.63
UCGGCCG | -0.795
GAAGGAU | 3.32
AAGAAGG | 3.81
GCGAGGA | 2.06
GCGUAGG | 2.21
GUUGAGU | 0.57
CGAUUUA | -0.704
AGCAGGG | 3.39
GGGUAGC | 2.69
AGGGUGA | 4.25
GAGGGUC | 1.39
UCCUGUA | -0.795
UAGGGCA | 2.23
AUAAUCU | -0.65
UUGGGCG | 2.45
GGCAACU | 0.0532
UCGCGCA | -0.595
UAGUGAC | 0.21
CGGGAAU | 1.31

Sequence | RNAcompete 7-mer binding Z-score
GUGGGUA | 3.07
GGAGUGG | 4.61
AGGGAGU | 3.13
ACAUCAG | -0.191
UGCGGGA | 1.7
CGAUUAA | -0.493
CCAGGGA | 1.51
UGCACAU | -0.362
UAAGUCA | -0.0816
GUAAGGA | 3.28
GAACGGG | 4.29
AUAGUGG | 1.69
ACAGGGC | 2.36
ACACCCU | -0.941
AGGCGUA | 0.716
GUGGGGU | 4.45
AAUAGGA | 1.57
GGAGGUG | 3.64
CACAAUU | -0.577
GGGAGGA | 3.24
CGAGCGG | 3.33
CGAGGCG | 1.5
CGGUAGG | 2.15
AGUGGAA | 3.21

Sequence | RNAcompete 7-mer binding Z-score
GCCAAAC | -0.573
CAGGAGA | 2.02
CGGGAAG | 2.07
CUAAGGG | 1.35
UGGGCGC | 0.989
GAUGGGG | 4
CGGGAGG | 2.96
AAUCGCU | -0.825
CGUCAUA | -0.519
AGGUAUG | 1.95
CAUUUCU | -0.872
GCAGCCC | -0.497
AUGGAAA | 2.62
AGGUGGU | 2.19
AAUAGGG | 3.5
CAGGGAG | 3.08
ACCUCCG | -0.737
CAAGGAU | 1.42
UAAUACA | -0.391
GGGAGCC | 0.891
GUGGCGC | 1.46
AGUCCAA | -0.464
GACCCCC | -0.551
UUAAAGC | -0.439

Sequence | RNAcompete 7-mer binding Z-score
UCGGGUC | 0.512
ACAAUCG | -0.173
UAUAGGG | 2.76
CGAAAGG | 1.98
GAACAGA | 0.745
ACGGGGG | 3.19
UUGGGGA | 2.27
CGUAGGG | 2.3
UCCCCAA | -0.639
GCAAGGG | 3.28
UAACUAC | -0.551
CUCGAAA | -0.493
AGCUUCG | -0.795
GUGACGA | 0.68
UAAGGCU | 0.224
UCACCAA | -0.65
ACGAGGG | 3.71
AUGGUGA | 2.09
AGAAUGA | 0.275
AGUGGGU | 3.35
GAUCGGA | 0.785
UCUAAUG | -0.577
AUGGGGA | 4.23
GGGGGUG | 3.43

Sequence | RNAcompete 7-mer binding Z-score
GCCUAUU | -0.901
GAUGGGC | 2.09
CGGUAAG | 1.52
AUUAUCG | -0.402
AACUUUA | -0.679
CGGUAGA | 1.01
AGGGGAC | 1.97
CGCACGG | -0.0124
GGGCUGC | 1.14
UUUCACU | -0.704
AACCACA | -0.275
GACGAGA | 0.691
AGGGCGG | 2.23
CGUUGGA | 0.548
UGGUAGA | 1.89
GGUUGGU | 1.94
UCGUGGG | 2.23
GAAGGCA | 2.46
ACGAAUA | -0.238
GGGAUGA | 3.59
UGAAGGA | 2.95
CAUCCCU | -0.69
GGGGUUU | 2.36
GGGUACA | 3.39

Sequence | RNAcompete 7-mer binding Z-score
CGCUUUC | -0.77
GGGUAAG | 3.97
GAAGGCU | 0.581
CAUAGGG | 2.13
UUAGGGG | 2.07
CAUAACU | -0.592
CUGCUCU | -0.923
CCGUUAA | -0.77
GGUGGUU | 2.03
AGGUUGU | 0.691
GGUGGAA | 3.71
AGUGUGG | 2.64
AGGAGGA | 2.22
GCCUACC | -0.726
GACGGGG | 2.79
AUGUGGC | 0.84
AGGGGGU | 3.03
CGCCUGG | -0.482
ACGACGA | -0.384
GCGGGGU | 3.77
GUUAGGU | 1.89
AGAAGGG | 4.09
AUUGUGA | 0.108
GGAUUGG | 3.28

Sequence | RNAcompete 7-mer binding Z-score
UGAGCCC | -0.435
AAGUGGU | 1.6
GCUUCCG | -0.799
GCGGAGG | 3.25
CCCCUCG | -0.573
CGACGGG | 2.14
GGGGUGA | 3.52
CAGGGUC | 1.42
AGGAGGU | 2.71
UAGGGAU | 2.48
GGGCGAC | 1.94
CCGUCCA | -0.704
UAGAAGA | 0.348
AUUCUCC | -0.679
UUGUGGG | 2.44
AGUUCAA | -0.311
UGGGUUG | 2.56
UGGGGCC | 0.76
GGAAAAA | 1.95
ACCAUUG | -0.584
GGGUCUG | 0.993
UAGGGUG | 4.51
AACGGGA | 3.38
UGCGCUG | -0.103

Sequence | RNAcompete 7-mer binding Z-score
CCGGAGG | 0.876
CGGAGGG | 2.92
UCAGGGA | 2.05
AGGGAAU | 3.2
CGAUUGG | 0.825
CGCGAAC | -0.435
UACCGAA | -0.428
CCAGGGG | 1.43
AGGGAAC | 3.06
UUCCGGG | 0.341
AGCAGGU | 1.74
GUGGGUC | 2.4
UAGGGGU | 3.84
ACUAACG | -0.409
AGUGGCA | 1.68
AGUAUAU | -0.351
GGUCAGC | 0.716
UGCGCUU | -0.744
GGUGGAU | 2.46
GGAGGAG | 2.84
UGUAGAU | 0.235
AGGUAGC | 0.862
AAGCGGU | 1.03
GAGCCCC | -0.581

Sequence | RNAcompete 7-mer binding Z-score
GGAUUGU | 0.822
GACGGCG | 0.836
AGUCGCA | -0.122
AUGGGUA | 3.71
UCGCGUU | -0.602
CGAGGUA | 1.8
UAGAUGG | 2.16
UGGGUGG | 4
GGUUUGU | 0.811
GAUCCAG | 0.0641
UGUGGGA | 2.96
GUGGGGG | 4.18
UGGGAAG | 3.99
GGGUGUA | 3.09
GUGGGAC | 2.4
AAAUGGU | 2.73
CGGGGGU | 3.06
CCUACAG | -0.752
